Here are results for 42 compounds from PMC4336329 (PLoS ONE, 2015).

Screen size: about 310,000 compounds; about 14,000 (4.5%) showed an effect of 50% or more. The effect is printed as a negative number. Many of the other results were omitted from the sample, so strong results are more common in it than they were.
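Also: peak tail current of the secondary pulse compared with the same well before compound.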

human ether-à-go-go-related gene (hERG) potassium channel, sequence (Q12809 whole entry, looked up): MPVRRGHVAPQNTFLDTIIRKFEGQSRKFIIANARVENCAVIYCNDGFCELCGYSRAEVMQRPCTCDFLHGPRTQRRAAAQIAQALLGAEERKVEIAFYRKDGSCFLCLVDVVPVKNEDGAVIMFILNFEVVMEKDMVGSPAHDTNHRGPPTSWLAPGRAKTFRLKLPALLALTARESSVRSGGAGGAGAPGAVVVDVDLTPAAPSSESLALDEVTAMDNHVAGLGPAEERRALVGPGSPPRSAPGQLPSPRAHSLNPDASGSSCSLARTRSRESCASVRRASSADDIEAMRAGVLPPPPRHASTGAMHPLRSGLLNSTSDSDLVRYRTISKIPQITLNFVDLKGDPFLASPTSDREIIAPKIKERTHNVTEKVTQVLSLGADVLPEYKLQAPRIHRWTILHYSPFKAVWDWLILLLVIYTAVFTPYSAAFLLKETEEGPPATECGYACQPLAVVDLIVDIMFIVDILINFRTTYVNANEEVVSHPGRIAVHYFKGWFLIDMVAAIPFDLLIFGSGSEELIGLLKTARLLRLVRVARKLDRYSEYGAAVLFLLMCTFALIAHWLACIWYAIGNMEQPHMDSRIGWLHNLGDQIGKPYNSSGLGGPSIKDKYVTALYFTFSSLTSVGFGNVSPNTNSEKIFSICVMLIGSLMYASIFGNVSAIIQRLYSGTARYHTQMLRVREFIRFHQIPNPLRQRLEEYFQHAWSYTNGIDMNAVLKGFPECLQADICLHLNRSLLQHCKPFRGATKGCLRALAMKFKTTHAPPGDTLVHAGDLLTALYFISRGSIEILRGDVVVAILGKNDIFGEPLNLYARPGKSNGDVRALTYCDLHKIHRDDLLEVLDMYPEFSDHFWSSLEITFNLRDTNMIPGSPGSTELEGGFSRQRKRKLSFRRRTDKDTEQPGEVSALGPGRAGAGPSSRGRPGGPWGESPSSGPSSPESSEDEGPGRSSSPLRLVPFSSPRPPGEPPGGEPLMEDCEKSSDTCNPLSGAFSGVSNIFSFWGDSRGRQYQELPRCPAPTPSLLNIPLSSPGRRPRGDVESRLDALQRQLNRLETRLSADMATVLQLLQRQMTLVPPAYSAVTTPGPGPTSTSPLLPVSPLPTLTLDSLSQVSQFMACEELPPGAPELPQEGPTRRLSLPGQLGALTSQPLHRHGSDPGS

The assay has as its target human ether-à-go-go-related gene (hERG) potassium channel (human, UniProt Q12809). The assay can be described thus: primary screen, population patch clamp on CHO cells stably expressing hERG; higher = less effect of the substance.
For the compound `CCS(=O)(=O)Nc1ccc(C2=NN(C(=O)c3ccco3)C(c3ccco3)C2)cc1` (stereo not drawn), the “hERG current change (%, negative = inhibition) at 10uM” value was -7.66%. Consider `COc1ccc2nc(NC(=O)Cn3cnc4c(=O)n(C)c(=O)n(C)c43)sc2c1`, for which the “hERG current change (%, negative = inhibition) at 10uM” value is -67.9%. Then `CCCCCCCN1C/C=C\C(c2ccc(OC)cc2)N(Cc2ccc(F)cc2)C(=O)[C@H]1Cc1ccccc1` (stereo partly drawn), with 8.55%. Then `C=CCn1c(SC)nc2sc3c(c2c1=O)CCc1ccccc1-3`, with 10.3%; and `CN1Cc2cccc3c2C(Cc2ccccc2S3)C1.O=C(O)/C=C\C(=O)O` (stereo not drawn), with -36.6%; and `CC(C(=O)Nc1ccc(OCc2ccccc2)cc1)N1CCCC1` (stereo not drawn), with -21.6%. As for `CC[C@]12CCCN3CCc4c(n(c5ccccc45)[C@](O)(C(=O)OC)C1)[C@@H]32`, the “hERG current change (%, negative = inhibition) at 10uM” value is on record as -72.4%.

For `COc1cc(OC)cc(C(=O)N2CCCC(c3nc(-c4ccc(C)o4)no3)C2)c1` (stereo not drawn), the “hERG current change (%, negative = inhibition) at 10uM” value is reported as -9.35%. The figure for `CC(=O)c1ccc(NS(=O)(=O)c2c(C)cc(C)cc2C)cc1` is 17.9%; for `COc1ccccc1N1CCN(/N=C/c2ccc(C(=O)O)cc2)CC1` it is 16.3%. The figure for `CCOC(=O)C(O)(c1ccc(NC(=S)NC(=O)c2ccc(Cl)cc2Cl)c(C)c1)C(F)(F)F` (stereo not drawn) is 27.4%; for `Cc1ccc2nsnc2c1S(=O)(=O)Nc1ccccc1C(=O)O` it is -7.06%; for `CN1CCN(C(=O)C23CCC(C)(C(=O)C2Br)C3(C)C)CC1` (stereo not drawn) it is 1.95%.

Consider `COc1cc(NC(=O)C2CCCCC2)c(OC)cc1NC(=O)CN1CCCCC1`, for which the “hERG current change (%, negative = inhibition) at 10uM” value is given as -12%. Then `O=C1C=C(Nc2cccc(Cl)c2)CC(c2ccco2)C1` (stereo not drawn), with -4.15%. Regarding `Cc1nn(C)c(C)c1NC(=O)/C(C#N)=C\N(C)C`, the “hERG current change (%, negative = inhibition) at 10uM” value worked out at 12.6%. The figure for `Cc1ccc(-n2ncc(C(=O)O)c2C2CCN(C(=O)OC(C)(C)C)CC2)cc1` is -3.86%; for `O=c1[nH]c([N+](=O)[O-])nn1C(c1ccccc1)c1ccccc1` it is -13.7%; for `COc1cc(C)cc(CN2CC=C(c3ccccc3)CC2)c1O` it is -51.4%. `CC(NC(=O)Cc1ccc(NS(=O)(=O)c2cccc(C(F)(F)F)c2)cc1)c1ccccn1` (stereo not drawn): the “hERG current change (%, negative = inhibition) at 10uM” value came out at -7.55%. Then `COc1ccc(Cl)cc1NC(=O)CCN1C(=O)C2C3C=CC(C4CC34)C2C1=O` (stereo not drawn), with -24.4%; and `COC(=O)c1cc(OC)c(OC)cc1NC(=O)Cc1cccs1`, with 0.709%; and `CCOC(=O)Cn1c2c(c(-c3ccccc3OC)cc1=O)CCCC2`, with 2.38%. The figure for `O=C(c1cc(COc2ccc(-n3cncn3)cc2)on1)N1CCCC1` is -12%.

In the case of `O=C(Cc1cccs1)NNC(=S)NC(=O)c1ccc(F)c(F)c1`, the “hERG current change (%, negative = inhibition) at 10uM” value is reported as 12.2%. The figure for `CCOC(=O)C1(Cc2cccc(F)c2)CCN(Cc2cnn(CC)c2C)CC1` is -16.6%. The figure for `CCOC(=O)N1CCN(C(=O)/C=C/c2ccc([N+](=O)[O-])cc2)CC1` is -70.6%; for `Cc1ccc(-c2nc3c(c(SCC(=O)N4CCOCC4)n2)COC(C)(C)C3)cc1` it is 3.09%; for `Cc1cccn2c(=O)c3cc(C(=O)NCCc4ccccc4)sc3nc12` it is -6.84%. Then `CCc1ccccc1NC(=S)N(CCN(C)C)C(C)c1ccccn1` (stereo not drawn), with -30.8%.

As for `O=[N+]([O-])c1ccc(N/N=C2/CCCCC2c2ccccn2)c([N+](=O)[O-])c1` (stereo not drawn), the “hERG current change (%, negative = inhibition) at 10uM” value was -56.3%. Then `COCCNC(=O)c1ccccc1-c1nc(-c2ccccc2Cl)no1`, with -9.09%.

For the compound `Clc1ccc(OCc2nc(-c3ccccn3)n[nH]2)cc1`, the “hERG current change (%, negative = inhibition) at 10uM” value is recorded as -55.6%. Then `CCCCN(C)C(=O)C1CCN(CCCc2ccccc2)CC1.O=C(O)C(=O)O`, with -73.4%; and `Cc1ccc(NC(=S)N(CCCN2CCCC(C)C2)Cc2ccco2)cc1C` (stereo not drawn), with -76.2%; and `Cc1nnc(N2CCC(C(=O)NC3CCC(C)CC3)CC2)c2nn(-c3ccc(Cl)cc3)c(C)c12` (stereo not drawn), with 18.8%.

In the case of `O=C(Nc1cccnc1)c1cccnc1Cl`, the “hERG current change (%, negative = inhibition) at 10uM” value is listed as 4.09%. As for `Cc1ccc2c(c1)C1CN(C)CCC1N2C(=S)NC(=O)c1ccc(Cl)cc1Cl` (stereo not drawn), the “hERG current change (%, negative = inhibition) at 10uM” value was -71%. For `O=C(NCCc1ccc(Cl)cc1)c1cc(-c2ccncc2)nc2ccccc12`, the “hERG current change (%, negative = inhibition) at 10uM” value was found to be 4.23%. The figure for `Cc1ccccc1OCC(=O)N1CCC2(CC1)CC(=O)c1ccccc1O2` is -57.5%; for `NC(=O)CSc1nnc(-c2cccs2)n1-c1ccccc1` it is 10.2%; for `Cl.O=C(CCN1CCCC1)Nc1ccc(Br)cc1` it is -15.7%.
